High-throughput results (PubChem)
A selection: hits, their analogues and other compounds. The true share with any hit is near 1.6%.
KCNQ2 block: blocks the rat KCNQ2 potassium channel | O88943 | CHO-K1 KCNQ2, FluxOR thallium flux, 20 min; hits give low values | B-score at 10 µM | actives 1.1% (n = 310,000);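 active = fluorescence ratio B-score at most minus 3 library SDs, with starting brightness B-score within 2 library SDs, cut at about -5.5 in these data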
Target sequence (O88943 whole entry, looked up): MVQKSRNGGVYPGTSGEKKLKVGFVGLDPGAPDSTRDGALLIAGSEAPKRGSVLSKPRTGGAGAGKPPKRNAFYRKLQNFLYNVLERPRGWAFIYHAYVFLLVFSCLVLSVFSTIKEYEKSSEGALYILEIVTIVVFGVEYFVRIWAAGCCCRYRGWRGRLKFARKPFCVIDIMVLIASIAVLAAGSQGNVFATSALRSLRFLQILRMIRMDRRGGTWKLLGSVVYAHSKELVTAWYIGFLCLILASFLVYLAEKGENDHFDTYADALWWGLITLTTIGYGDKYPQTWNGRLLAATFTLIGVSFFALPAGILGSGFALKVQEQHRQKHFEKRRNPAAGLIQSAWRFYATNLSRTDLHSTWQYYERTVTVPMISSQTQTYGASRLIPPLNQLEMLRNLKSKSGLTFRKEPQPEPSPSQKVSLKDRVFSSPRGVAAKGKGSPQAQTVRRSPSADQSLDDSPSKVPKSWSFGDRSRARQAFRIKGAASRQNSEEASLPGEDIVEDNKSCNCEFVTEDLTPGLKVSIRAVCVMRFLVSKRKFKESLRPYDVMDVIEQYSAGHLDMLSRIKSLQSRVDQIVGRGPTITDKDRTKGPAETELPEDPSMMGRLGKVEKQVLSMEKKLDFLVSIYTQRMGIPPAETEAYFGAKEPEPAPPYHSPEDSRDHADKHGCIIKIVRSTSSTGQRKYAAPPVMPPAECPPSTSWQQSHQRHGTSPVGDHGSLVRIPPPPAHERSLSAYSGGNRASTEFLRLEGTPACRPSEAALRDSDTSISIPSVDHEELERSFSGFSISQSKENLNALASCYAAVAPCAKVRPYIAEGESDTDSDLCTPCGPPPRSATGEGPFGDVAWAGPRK
KCNQ2 enhance: KCNQ2 (rat) channel potentiation | O88943 | CHO-K1 KCNQ2, FluxOR thallium flux fluorescence; hits give high values | B-score at 10 µM | actives 0.54% (n = 310,000) | AID 2239;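 active = fluorescence ratio B-score at least 3 SD of library B-scores, with initial fluorescence B-score within 3 of them, cut at about 5.3 in these data; same plate scores as AID 2156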;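 note: B-score of peak minus minimum over baseline fluorescence ratio after K+ and Tl+ stimulus; positive B-score means potentiation of KCNQ2 with more thallium influx and brighter signal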
Kir21 conf inh: confirmation of mouse Kir2.1 potassium channel inhibitors | shares compounds with KCNQ2 enhance | Kir2.1-expressing cells, FluxOR thallium flux fluorescence; hits give low values | Tl flux remaining, % of negative control (hits give low values), % at 10 µM | actives 41% (n = 2,300) | AID 2032;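 active = Primary-screen hit whose thallium flux fell at least 3 control SD below untreated wells in both duplicates, with normal baseline fluorescence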
HEK293 ctr: parental HEK293 activity in Kir2.1 inhibitor counter-screen. shares compounds with KCNQ2 enhance. parental HEK293 cells, FluxOR thallium flux fluorescence; 0% = unstimulated blank wells. FluxOR signal as % of negative control (100 = no effect), % at 10 µM. actives 19% (n = 2,300);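 active = dye signal at least 3 control SD above or below untreated wells in both duplicates, raw fluorescence within 3, either direction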;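 note: percent is based on the flux ratio of peak minus minimum fluorescence over baseline F0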
CHO-K1 ctr: alters thallium flux in parental CHO-K1 cells, KCNQ2 counter-screen. AID 2282. actives 43% (n = 1,200). activity increase over 3SD of controls, % at 10 µM. shares compounds with KCNQ2 enhance. FluxOR thallium flux fluorescence; zero = vehicle mean+3SD, 100% = vehicle-minus-blank window;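 active = signal rise of at least 3 SD above the untreated control mean, in both duplicate wells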;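 note: counter screen of KCNQ2 potentiator hits so any rise reflects channel-independent effects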
KCNQ1 pot spec: tests whether KCNQ2 potentiators also act on human KCNQ1. shares compounds with KCNQ2 enhance. CHO KCNQ1 stable, FluxOR thallium flux fluorescence; beyond 3SD, as % of vehicle-control signal. activation over 3SD threshold, % at 10 µM. actives 28% (n = 1,200). AID 2283;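 active = fluorescence ratio rise of at least 3 SD of vehicle wells above their mean, in both replicate wells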
KCNQ2 pot conf: confirmation of rat KCNQ2 potassium channel potentiators. shares compounds with KCNQ2 enhance. CHO-KCNQ2 cells, FluxOR thallium flux fluorescence. potentiation, less the hit threshold, % at 10 µM. actives 68% (n = 1,200). AID 2287;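 active = fluorescence ratio rising 3 SD or more over the vehicle control mean in both replicates, plus primary screen hit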;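 note: peak minus minimum thallium fluorescence divided by baseline after K/Tl stimulus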
Kir21 spec: selectivity of KCNQ2 potentiators: effect on mouse Kir2.1; actives 2% (n = 1,200); HEK293 Kir2.1, FluxOR thallium flux fluorescence; activity over 3SD threshold, % at 10 µM; AID 2345; shares compounds with KCNQ2 enhance;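 active = fluorescence ratio rise of at least 3 SD above the vehicle-control mean, seen in both replicates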
KCNQ2 W236L pot: potentiates the retigabine-insensitive rat KCNQ2 W236L mutant channel; shares compounds with KCNQ2 enhance; CHO KCNQ2-W236L, automated patch clamp current; current increase over 3SD of negative controls (%), hits give high values, % at 25 µM; actives 10% (n = 940); AID 2558;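 active = current increase at least 3 SD of the untreated controls above them in both duplicate recordings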
A number is an active result; i = inactive; nt = not tested or not shown.

SMILES	KCNQ2 block	KCNQ2 enhance	Kir21 conf inh	HEK293 ctr	others
CC12CCC(=O)N1C(C(=O)NCCN1C(=O)S/C(=C\c3ccc(F)cc3)C1=O)CS2 (stereo not drawn)	i	nt	nt	nt
CCN(CC(=O)Nc1c(F)cccc1F)C(=O)CNC(=O)c1ccc(C)s1	i	i	nt	nt
CCC1CCCCN1C(=O)COc1ccc(F)cc1 (stereo not drawn)	i	i	nt	nt
CCCCN(C(=O)c1cc(S(=O)(=O)N2CCCCCC2)ccc1OC)c1ccccc1	i	nt	nt	nt
Cc1ccc(C(=O)NCCN2C3=NC[C@H](C(C)C)N3C[C@H]2Cc2ccc(O)cc2)cc1Br	i	nt	nt	nt
Cc1c(C(=O)NC2CCOC2)oc2c(F)cccc12 (stereo not drawn)	i	i	nt	nt
COc1ccc(Br)cc1CSC(=N)N	i	i	nt	nt
COc1ccc(CN2C(=O)CN=C2Nc2cc(C)ccc2C)cc1	i	15	i	i	CHO-K1 ctr=0.6;KCNQ1 pot spec=9.2;KCNQ2 pot conf=i;Kir21 spec=i
Cc1sc2ncnc(N3CCC(C(=O)Nc4ccccc4C(C)(C)C)CC3)c2c1C	i	nt	nt	nt
Cc1ccc(CN=C(Nc2ccccc2)NC2CCCCC2)cc1	i	nt	60.0%	i
O=S(=O)(c1ccc(Cl)cc1)N1CCSC1c1ccco1 (stereo not drawn)	i	nt	65.5%	i
Cc1ccc(NC(=O)CNc2cccc(S(=O)(=O)N3CCCC3)c2)cc1F	i	5.5	i	i	CHO-K1 ctr=i;KCNQ1 pot spec=i;KCNQ2 pot conf=i;Kir21 spec=i
O=C(NC1CCN(Cc2ccccc2)CC1)c1ccccc1OCc1ccccc1Cl	i	nt	73%	i
Cc1nc(C(=O)N/N=C/c2[nH]ncc2Br)cs1	i	i	nt	nt
Cc1cccc2c1ncc1c(=O)n(-c3ccccc3)[nH]c12	i	nt	nt	nt
Cc1cc(C)c2nc(SC(C)C#N)cc(C)c2c1 (stereo not drawn)	i	5.6	i	68%	CHO-K1 ctr=75;KCNQ1 pot spec=i;KCNQ2 pot conf=i;Kir21 spec=i;KCNQ2 W236L pot=i
NC(=O)c1ccsc1NC(=O)CCS(=O)(=O)c1ccc(F)cc1	i	i	nt	nt
COc1ccc(CCNc2ncnc3[nH]ncc23)cc1OC	i	nt	nt	nt
COc1ccc(CNCC(O)COc2ccc(C)cc2[N+](=O)[O-])cc1 (stereo not drawn)	i	nt	26%	i
O=C(NCCN1CCN(C(=O)c2ccc([N+](=O)[O-])cc2)CC1)C(=O)Nc1ccc(F)cc1	i	i	nt	nt
COc1ccc(-c2nnn(CC(=O)N(CC3CCCO3)C(C(=O)NC(C)(C)C)c3ccco3)n2)cc1OC (stereo not drawn)	i	nt	nt	nt
CCCN(C(=O)Cn1nc(C)c([N+](=O)[O-])c1C)c1c(N)n(Cc2ccccc2)c(=O)[nH]c1=O	i	nt	nt	nt
FC(F)(F)c1cccc(Cc2noc(CN3CCCC(OCc4ccccn4)C3)n2)c1 (stereo not drawn)	i	nt	nt	nt
Cn1c(CNC(=O)CCNC(=O)c2ccc(F)c(F)c2)cc(=O)n(C)c1=O	i	i	nt	nt
COc1ccc(C(CCNC(C)c2ccccc2)C(C)C)cc1 (stereo not drawn)	i	i	47.5%	i
SMILES	KCNQ2 block	KCNQ2 enhance	Kir21 conf inh	HEK293 ctr	others
COC(=O)c1ccc(NS(=O)(=O)c2ccccc2)o1	i	i	nt	nt
Cc1ccc(-c2cccc(C(=O)NCc3ccccc3)n2)c2ccccc12	i	nt	nt	nt
CCn1c(O)c(N=NC(=O)CNC(=O)c2ccco2)c2ccccc21	i	i	nt	nt
Cc1c(OCC(=O)N[C@@H](Cc2ccccc2)C(=O)O)ccc2c1oc(=O)c1ccccc12	i	nt	nt	nt
CC(=O)c1ccccc1OCc1ccc(S(=O)(=O)Cc2ccccc2)cc1	i	i	nt	nt
COc1ccc(OC)c(C(=O)c2c(C)oc3cc([N+](=O)[O-])c(O)c([N+](=O)[O-])c23)c1	i	i	nt	nt
CCOc1ccc2nc(SC3CC(=O)N(c4ccc(C)cc4)C3=O)sc2c1 (stereo not drawn)	i	nt	nt	nt
CCOc1cc(N2CCOCC2)c(OCC)cc1NC(=O)CCC1CCCC1	i	25.4	i	i	CHO-K1 ctr=0.0;KCNQ1 pot spec=219.9;KCNQ2 pot conf=112.1;Kir21 spec=i;KCNQ2 W236L pot=i
Cc1cccn2c(=O)c(C=O)c(Nc3ccccc3)nc12	i	i	nt	nt
CCN(CC)S(=O)(=O)c1cccc(C(=O)NC(C(=O)NC2=NCCS2)C(C)C)c1 (stereo not drawn)	i	i	nt	nt
CCCSC(=S)c1c(C)[nH]n(-c2ccccc2)c1=O	i	9.79	i	424.5%	CHO-K1 ctr=22.0;KCNQ1 pot spec=i;KCNQ2 pot conf=54.0;Kir21 spec=3.8;KCNQ2 W236L pot=i
Cc1cc(C(=O)NCc2cccc(Cl)c2)c2ccccc2n1	i	nt	nt	nt
S=c1nc(-c2ccccc2)n(-c2ccccc2)[nH]1	i	i	nt	nt
CCSCCOC(=O)C1=C(C)N(C)C(=O)NC1c1ccc2c(c1)OCO2 (stereo not drawn)	i	i	nt	nt
CCCCOc1c(Br)cc(/C=N/O)cc1OCC	i	nt	74%	i
O=S(=O)(Cc1ccccc1)N=Nc1c(O)[nH]c2ccc(Br)cc12	i	nt	nt	nt
Cc1ccc2nc(C)cc(C(=O)N/N=C/c3ccncc3)c2c1	i	i	nt	nt
CCCCCOc1ccc(Br)cc1/C(C)=N/NC1=NCCN1	i	nt	16%	i
Nc1cc(Cl)ccc1C(=O)OCC(=O)NC1CCCCC1	i	nt	nt	nt
O=C(Nc1nnc(C2=COCCO2)o1)c1cccc(F)c1	i	i	nt	nt
CCCCCCCCCn1c2c(c(=N)c3c1CCC3)CCCC2	i	19	9.0%	i	CHO-K1 ctr=39;KCNQ1 pot spec=i;KCNQ2 pot conf=i;Kir21 spec=i;KCNQ2 W236L pot=i
COc1cccc(C(=O)Nc2ccncc2)c1OC	i	7.2	i	i	CHO-K1 ctr=i;KCNQ1 pot spec=i;KCNQ2 pot conf=i;Kir21 spec=i
O=C(CSc1nc2ccc(Nc3nc(N4CCCC4)nc(N4CCCC4)n3)cc2s1)NCc1ccco1	i	nt	nt	nt
Cc1cc(/C=C2\C(=N)N3N=C(S(C)(=O)=O)SC3=NC2=O)c(C)n1Cc1ccccc1	i	i	nt	nt
O=C1C(=O)N(Cc2cccnc2)C(c2cccc(Br)c2)/C1=C(/O)c1ccc2c(c1)OCO2 (stereo not drawn)	i	i	nt	nt
COc1ccc(C(O)(C2CCCCC2)C(CN2CCOCC2)c2ccccc2)cc1 (stereo not drawn)	i	nt	nt	nt
CCn1c(=O)c(C(=O)NCc2ccccc2)c(O)c2ccccc21	i	nt	nt	nt
CC1(C)OC(=O)N(NCc2ccccc2)C1(C)O (stereo not drawn)	i	nt	nt	nt
